Assay results as given in PubChem BioAssay (NCI).
The panel holds about 83,000 compounds, 20% with a hit somewhere; the sample as a whole holds those more often.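 Plates (96-well) were seeded with cells, treated with compound at one concentration, and incubated for 48 hours before percent growth was determined.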 Activity calls are given as the source filed them. The calls were made as follows: active = growth percent below 10; inactive = the rest.

How the values were obtained:
Test in all cases: NCI-60 one-dose screen, 48 h (100 = growth as untreated, 0 = no growth, -100 = all killed)
Details in all cases: 10 µM unless noted
SK-MEL-2 melanoma = tested on: SK-MEL-2 melanoma
EKVX NSCLC = tested on: EKVX NSCLC
SN12C renal = tested on: SN12C renal
UO-31 renal = tested on: UO-31 renal
TK-10 renal = tested on: TK-10 renal
ACHN renal = tested on: ACHN renal
CAKI-1 renal = tested on: CAKI-1 renal
A498 renal = tested on: A498 renal
CCRF-CEM leukemia = tested on: CCRF-CEM leukemia
SR leukemia = tested on: SR leukemia
RPMI-8226 leukemia = tested on: RPMI-8226 leukemia
OVCAR-8 ovarian = tested on: OVCAR-8 ovarian
OVCAR-5 ovarian = tested on: OVCAR-5 ovarian
OVCAR-4 ovarian = tested on: OVCAR-4 ovarian
SK-OV-3 ovarian = tested on: SK-OV-3 ovarian
IGROV1 ovarian = tested on: IGROV1 ovarian
OVCAR-3 ovarian = tested on: OVCAR-3 ovarian
HS 578T breast = tested on: HS 578T breast
NCI/ADR-RES ovarian = tested on: NCI/ADR-RES ovarian
MOLT-4 leukemia = tested on: MOLT-4 leukemia

Measured: growth

O=C(O)c1ccc(-n2cc(/C=N/Nc3ccc(F)cc3)c(-c3cc4ccccc4oc3=O)n2)cc1
inactive: SK-MEL-2 melanoma 83.3% | EKVX NSCLC 52.9% | SN12C renal 101% | UO-31 renal 39.8% | TK-10 renal 113% | ACHN renal 41% | CAKI-1 renal 68.6% | A498 renal 109% | CCRF-CEM leukemia 40.2% | SR leukemia 51.9% | RPMI-8226 leukemia 90.4% | OVCAR-8 ovarian 84.5% | OVCAR-5 ovarian 82.4% | OVCAR-4 ovarian 91.1% | SK-OV-3 ovarian 94.1% | IGROV1 ovarian 74% | OVCAR-3 ovarian 82.4% | HS 578T breast 95.3% | NCI/ADR-RES ovarian 77.9%

C[C@H](NC(=O)[C@@H](C)N)[C@H](Oc1ccc2c(cnn2-c2ccc(F)cc2)c1)c1ccc2c(c1)OCCO2
active: SR leukemia -41.9%
inactive: SK-MEL-2 melanoma 65.8% | EKVX NSCLC 43.5% | SN12C renal 42.6% | UO-31 renal 18.5% | TK-10 renal 70.5% | ACHN renal 59% | CAKI-1 renal 20.4% | A498 renal 91.2% | CCRF-CEM leukemia 15.5% | RPMI-8226 leukemia 20.7% | OVCAR-8 ovarian 57.8% | OVCAR-5 ovarian 64.7% | SK-OV-3 ovarian 49.2% | IGROV1 ovarian 40.9% | OVCAR-3 ovarian 55.8% | HS 578T breast 64.8% | NCI/ADR-RES ovarian 57.6%

COc1ccc2cc(-c3ccc(NC(C)=O)c(=O)o3)ccc2c1
inactive: SK-MEL-2 melanoma 98.6% | EKVX NSCLC 106% | SN12C renal 102% | UO-31 renal 77.6% | TK-10 renal 97.4% | ACHN renal 98.7% | CAKI-1 renal 89.7% | A498 renal 85% | CCRF-CEM leukemia 93.1% | MOLT-4 leukemia 90.9% | RPMI-8226 leukemia 96.3% | OVCAR-8 ovarian 97.1% | OVCAR-5 ovarian 95% | OVCAR-4 ovarian 101% | SK-OV-3 ovarian 94.6% | IGROV1 ovarian 108% | OVCAR-3 ovarian 101% | HS 578T breast 93.8% | NCI/ADR-RES ovarian 103%

CCOC(=O)Cn1c(O)c(N=Nc2ccc(S(N)(=O)=O)cc2)c2cc(Br)ccc21
inactive: SK-MEL-2 melanoma 88.8% | EKVX NSCLC 83.3% | SN12C renal 88.2% | UO-31 renal 87.5% | TK-10 renal 86.4% | ACHN renal 84.8% | CAKI-1 renal 86.4% | A498 renal 91.4% | CCRF-CEM leukemia 53.4% | MOLT-4 leukemia 77% | RPMI-8226 leukemia 79.5% | OVCAR-8 ovarian 56.5% | OVCAR-5 ovarian 85.9% | OVCAR-4 ovarian 31.2% | SK-OV-3 ovarian 81.9% | IGROV1 ovarian 73% | OVCAR-3 ovarian 84.9% | HS 578T breast 89.7% | NCI/ADR-RES ovarian 89.7%

COc1ccc(-c2ccc3cnc4sc(-c5ccc(OC)cc5)nc4c3n2)cc1
inactive: SK-MEL-2 melanoma 96.2% | EKVX NSCLC 68.6% | SN12C renal 103% | UO-31 renal 61.7% | TK-10 renal 142% | ACHN renal 89.8% | CAKI-1 renal 96% | A498 renal 63.4% | CCRF-CEM leukemia 102% | SR leukemia 83.7% | RPMI-8226 leukemia 87.5% | OVCAR-8 ovarian 96.3% | OVCAR-5 ovarian 97.4% | OVCAR-4 ovarian 96.9% | SK-OV-3 ovarian 92.6% | IGROV1 ovarian 94% | OVCAR-3 ovarian 101% | HS 578T breast 94.4% | NCI/ADR-RES ovarian 92.9%

c1cnc2[nH]cc(-c3csc(-c4cn(CCCN5CCOCC5)c5ccccc45)n3)c2c1
inactive: SK-MEL-2 melanoma 82.6% | EKVX NSCLC 47.9% | SN12C renal 64.5% | UO-31 renal 23% | TK-10 renal 69.6% | ACHN renal 32.8% | CAKI-1 renal 47.5% | A498 renal 53.9% | CCRF-CEM leukemia 17.4% | MOLT-4 leukemia 16.6% | RPMI-8226 leukemia 24.4% | OVCAR-8 ovarian 62.4% | OVCAR-5 ovarian 62.1% | OVCAR-4 ovarian 45.1% | SK-OV-3 ovarian 73.4% | IGROV1 ovarian 35.3% | OVCAR-3 ovarian 64.4% | HS 578T breast 28.5% | NCI/ADR-RES ovarian 60.1%

COc1ccc(C(=O)Nc2ncc(Cc3ccc(F)cc3)s2)cc1
inactive: SK-MEL-2 melanoma 30.7% | EKVX NSCLC 38.4% | SN12C renal 25.1% | UO-31 renal 39.8% | TK-10 renal 63.7% | ACHN renal 28.3% | CAKI-1 renal 22.3% | CCRF-CEM leukemia 12.3% | MOLT-4 leukemia 14.8% | RPMI-8226 leukemia 15.9% | OVCAR-8 ovarian 27.6% | OVCAR-5 ovarian 29.6% | OVCAR-4 ovarian 48.9% | SK-OV-3 ovarian 44.6% | IGROV1 ovarian 18.3% | HS 578T breast 31.7%
active: A498 renal -12.4% | OVCAR-3 ovarian -22.2% | NCI/ADR-RES ovarian 7.08%

CCN(CC)CCOc1ccc(-c2c(-c3ccccc3)c(=O)oc3ccccc23)cc1
inactive: SK-MEL-2 melanoma 82.5% | EKVX NSCLC 94.6% | SN12C renal 80.3% | UO-31 renal 61.5% | TK-10 renal 95.9% | ACHN renal 100% | CAKI-1 renal 97.5% | A498 renal 72% | CCRF-CEM leukemia 95.7% | MOLT-4 leukemia 80.7% | RPMI-8226 leukemia 90.9% | OVCAR-8 ovarian 90.6% | OVCAR-5 ovarian 95.6% | OVCAR-4 ovarian 94.2% | SK-OV-3 ovarian 79.1% | IGROV1 ovarian 95.5% | OVCAR-3 ovarian 104% | HS 578T breast 71.2% | NCI/ADR-RES ovarian 84.8%

CN(CCn1sc(=O)n(Cc2ccccc2)c1=O)Cc1ccc2c(Cl)cc(Cl)c(O)c2n1
inactive: SK-MEL-2 melanoma 66.9% | EKVX NSCLC 35.9% | SN12C renal 34.7% | TK-10 renal 63.7% | ACHN renal 27.8% | CAKI-1 renal 46.4% | A498 renal 68.4% | CCRF-CEM leukemia 27.6% | SR leukemia 39.2% | RPMI-8226 leukemia 45% | OVCAR-8 ovarian 32.7% | OVCAR-5 ovarian 61.4% | OVCAR-4 ovarian 59.3% | SK-OV-3 ovarian 65.4% | IGROV1 ovarian 37.3% | OVCAR-3 ovarian 18.9% | HS 578T breast 68.1%
active: UO-31 renal -11.7% | NCI/ADR-RES ovarian 6.83%

CCN(CC)CCOc1ccc(C(=C(C)c2ccc(Cl)cc2)c2ccc(OCCN(CC)CC)cc2)cc1
active: SK-MEL-2 melanoma -60.2% | SN12C renal -83.7% | UO-31 renal -92.8% | TK-10 renal -87.2% | ACHN renal -88.3% | CAKI-1 renal -95.7% | A498 renal 7.66% | CCRF-CEM leukemia -62.8% | SR leukemia -54.4% | RPMI-8226 leukemia -49.8% | OVCAR-8 ovarian -47.1% | OVCAR-5 ovarian -84.1% | OVCAR-4 ovarian -62.1% | SK-OV-3 ovarian -79.9% | IGROV1 ovarian -86.9% | OVCAR-3 ovarian -70.5% | HS 578T breast -52.5% | NCI/ADR-RES ovarian -68.2%
inactive: EKVX NSCLC 26.1%

Cc1ccc(S(=O)(=O)N2CCCC2CO)cc1 (configuration not stated)
inactive: SK-MEL-2 melanoma 96.3% | EKVX NSCLC 101% | SN12C renal 101% | UO-31 renal 94.2% | TK-10 renal 101% | ACHN renal 89.3% | CAKI-1 renal 85.6% | A498 renal 65.7% | CCRF-CEM leukemia 68.5% | MOLT-4 leukemia 98.8% | RPMI-8226 leukemia 62.6% | OVCAR-8 ovarian 103% | OVCAR-5 ovarian 85.7% | OVCAR-4 ovarian 93.5% | SK-OV-3 ovarian 102% | IGROV1 ovarian 90.6% | OVCAR-3 ovarian 104% | HS 578T breast 79.5% | NCI/ADR-RES ovarian 56.7%

O=C(c1ccc(-c2ccccc2)cc1)c1ccc([N+](=O)[O-])cc1
active: SK-OV-3 ovarian -100%
inactive: SK-MEL-2 melanoma 104% | EKVX NSCLC 98% | SN12C renal 104% | UO-31 renal 97.5% | TK-10 renal 124% | ACHN renal 97.5% | CAKI-1 renal 88.1% | A498 renal 124% | CCRF-CEM leukemia 89% | SR leukemia 86.8% | RPMI-8226 leukemia 66.1% | OVCAR-8 ovarian 104% | OVCAR-5 ovarian 120% | OVCAR-4 ovarian 105% | IGROV1 ovarian 101% | OVCAR-3 ovarian 104% | HS 578T breast 110% | NCI/ADR-RES ovarian 114%
